Source: PubChem BioAssay
Rows were chosen to be rich in hits. Some 1.1% of all compounds tested hit in one or more screens of this group.
HEK293 viab: cell viability loss counter-screen. HEK-293-SNCA-luc viability, GF-AFC fluorescence, 24 h. 0.12% of 150,000 active. AID 1671193. Potency, µM (titrated, usually from 57.1 µM), for inactives: at the top dose activity change, negative = cytotoxicity, usual class: cytotoxic;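 further: potency means the concentration at half of the fitted maximal effect; 0% = DMSO-treated cells and -100% = medium-only wells without cells; nearly all actives have a fitted effect of over 30% in size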
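Cytotoxicity counterscreen: after 24 h compound treatment of genome-edited SNCA-luciferase HEK-293 cells, live-cell protease substrate GF-AFC read by fluorescence after 30 min; activity scaled between DMSO (0%) and medium-only (-100%), curves Hill-fitted.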
SNCA expr inh: reduces expression of the alpha-synuclein gene | HEK-293 SNCA-luciferase knock-in, luminescence, 24 h | Potency, µM (top dose mostly 57.2 µM), for the others: top-dose activity change, negative = inhibition, most hits filed as inhibitors | 0.17% of 140,000 active | AID 1671194;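 further: potency means the concentration at half of the fitted maximal effect; plate controls were DMSO cells for no effect and cell-free wells for full effect; nearly all actives have a fitted effect of over 45% in size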
IP6K1 inhibitor: IP6K1 kinase inhibition. Q92551. IP6K1 kinase, ADP-Glo luminescence, 2 h; hits give low values. activity change, % (series mostly up to about 58 µM). 0.81% of 140,000 active. AID 1645851; in the data active means activity change below about -25%
Target sequence (Q92551 whole entry, looked up): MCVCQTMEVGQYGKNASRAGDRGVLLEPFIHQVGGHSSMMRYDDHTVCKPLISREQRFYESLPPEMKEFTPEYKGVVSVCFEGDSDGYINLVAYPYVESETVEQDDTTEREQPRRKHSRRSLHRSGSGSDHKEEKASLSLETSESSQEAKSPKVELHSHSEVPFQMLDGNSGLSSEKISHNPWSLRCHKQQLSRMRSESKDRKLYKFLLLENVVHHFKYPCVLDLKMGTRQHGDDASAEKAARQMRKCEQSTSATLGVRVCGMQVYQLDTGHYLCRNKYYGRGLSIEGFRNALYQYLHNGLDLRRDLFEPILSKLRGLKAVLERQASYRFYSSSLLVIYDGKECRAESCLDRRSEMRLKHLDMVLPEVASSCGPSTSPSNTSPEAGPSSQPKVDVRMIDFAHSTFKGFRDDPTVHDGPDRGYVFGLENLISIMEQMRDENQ
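ADP-Glo luminescence measures ADP made by human IP6K1 during a 2 h RT reaction with ATP/IP6 (mix at 1.3 mM/130 uM); top library doses 57.5 and 19.1 uM final.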
GPT2 inhibitor: inhibitors of human GPT2 alanine aminotransferase; Q8TD30; Recombinant GPT2, coupled pyruvate oxidase/HRP Amplex Red fluorescence; Potency, µM (series often up to 57.7 µM), without a hit: at the highest dose activity change, negative = inhibition, hits mostly inhibitors; 0.25% of 100,000 active; AID 1671188; further: potency means the concentration at half of the fitted maximal effect; nearly all actives have a fitted effect of over 60% in size
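Fluorescence of coupled pyruvate oxidase/HRP/Amplex Red system (50uM Amplex, 30 min, dark) reports pyruvate formed by GPT2. Enzyme reaction: 10ng/uL GPT2, 2mM L-alanine, 250uM a-KG, 30 min room temperature, pH 7.5; 50uM AOA control.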
IP6K1 conf: human IP6K1 inhibition, confirmatory. shares compounds with IP6K1 inhibitor. recombinant IP6K1 kinase, ADP-Glo luminescence, 2 h. Potency, µM (highest dose often 49 µM), inactives show at the top dose activity change, negative = inhibition, most hits filed as inhibitors. 13% of 1,200 active. AID 1645852; further: potency means the concentration at half of the fitted maximal effect; nearly all actives have a fitted effect of over 65% in size
* marks the source's active call; other numbers are inactive results; i = inactive; u = inconclusive; x = no result given; ! = a repeat was not active; [ ] = remark or other dose. Unless noted, the call rests on the fitted dose curve; in most records, active means well fitted curve in the direction sought with a large enough effect; inconclusive means small, poorly fitted or top-dose-only effect, or another doubt; inactive means no such curve, though single readings can be large; an effect the other way counts as inactive or inconclusive. Unless noted, on the % scale 0 is the no-effect control and ±100 the full control effect.

SMILES	HEK293 viab	SNCA expr inh	IP6K1 inhibitor	GPT2 inhibitor	IP6K1 conf
O=C(NCc1ccccc1F)c1nc2cccnc2n(Cc2ccccc2)c1=O	-7.5%	-26.0%	12.7	-11.9%	x
COc1cccc(C(=O)NCCNC(=O)c2cccc(-c3ccc(SC)cc3)c2)c1	1.4%[12.5 µM]	25.2%	2.0	i	x
Cn1sc(=O)n(Cc2ccccc2)c1=O	u	x	-83.1*	u	18.4µM*
O=C(/C=C/c1ccc(O)cc1)OC[C@H]1O[C@@H](O/C(=C\c2ccccc2)C(=O)O)[C@H](O)[C@@H](O)[C@@H]1O	-5.3%[23.9 µM]	x	1.4	i	x
CCn1nc(C)c(CCNC(=O)C2CCC(=O)N(C3CCCC3)C2)c1C (stereo unspecified)	3.0%	-8.5%	-25.0*	-10.4%[11.5 µM]	-9.1%
Oc1ccc(-c2nc(C3CC3)nc3c2CN(Cc2cccc4ccccc24)CC3)cc1	u	u	11.9	-14.0%	x
O=C(Nc1ccc2oc(-c3cccnc3)nc2c1)c1ccccc1F	13.8%	55.1%	-29.5*	x	u
O=c1n(-c2ccc([N+](=O)[O-])cc2)nc2n1CCN(Cc1ccc(OC(F)(F)F)cc1)C2	-3.4%	-18.9%	7.3	i	x
Cc1ccc(-c2cccc(CN3CCCC(NC(=O)c4ccccc4C)C3)c2)cc1Cl (stereo unspecified)	-7.2%	u	-16.4	i	x
CCCCNC(=O)C1CCN(c2nc3ccccc3nc2C(F)(F)F)CC1	9.9%	6.3%	-28.9*	x	2.0%
OCCCNc1cc(-c2ccnc(Nc3cccc(Cl)c3)n2)ccn1	u	u	-26.4*	u	u
COc1cccc(CN(Cc2ccco2)c2cnc(S(C)(=O)=O)nc2C(=O)Nc2cccc(Cl)c2C)c1	-0.1%	-0.2%	-28.3*	x	1.2%
O=S(=O)(c1ccc(Cl)cc1)c1nc(-c2cccs2)oc1N1CCCCC1	7.5%	33.0%	-27.0*	x	13.0%
Clc1ccc2c(c1)-n1cc(-c3ccccc3)nc1CO2	u	85.5%	-28.4*	x	u
O=C(Nc1cc(-c2ccncc2)nn1-c1ccccc1)C1CC1	12.1%[87.6 µM]	3.6%[87.6 µM]	-2.6	-2.6%[88.5 µM]	x
CCCSc1ncc(Cl)c(C(=O)N(Cc2ccccc2)c2ccc(OC)cc2)n1	2.0%	u	2.5	x	x
CCc1cccc(NC(=O)c2cc(-c3ccc[nH]3)n[nH]2)c1	4.5%	32.2%	-30.3*	i	9.2µM*
Cc1ccc(-n2c(=O)c3c4c(sc3n(CC(=O)Nc3cccc(Cl)c3)c2=O)CCCCC4)cc1C	-3.9%	-0.6%	5.6	x	x
CC(=O)c1cccc(Nc2nc(-c3cccc(C)c3)nc3ccccc23)c1	-5.5%	52.3%	-38.8*	x	u
CC1=C(CO)CC(C(C)C2CCC3C4CC=C5CC(OC6OC(COC7OC(CO)C(O)C(O)C7O)C(O)C(O)C6O)CC(O)C5(C)C4CCC23C)OC1=O (stereo unspecified)	-23.4%[23.9 µM]	x	-3.8	i	x
CCS(=O)(=O)c1oc(-c2ccc(F)cc2)nc1S(=O)(=O)c1ccccc1	7.94µM*	u	-7.8	x	x
COc1ccccc1C(=O)Nc1ccc(S(=O)(=O)Nc2nc(C)cc(C)n2)cc1	-18.0%	33.3%	-28.9*	x	u
CCc1ccc(NC(=O)c2cc(-c3ccc[nH]3)n[nH]2)cc1	-0.6%	6.2%	-3.1	4.4%	x
Cc1ccc(-n2nc(-c3c(C)nc4scc(CC(=O)NCc5ccco5)n4c3=O)cc2C)cc1	2.5%	-9.0%	-12.7	-2.0%	x
CCOc1ccccc1NC(=O)Cn1cccc1-c1nc(-c2ccc(F)cc2)no1	-4.2%	10.2%	34.6	i	x
SMILES	HEK293 viab	SNCA expr inh	IP6K1 inhibitor	GPT2 inhibitor	IP6K1 conf
Cc1cc(C)cc(N(CC(=O)Nc2ccc(C)cc2Cl)S(=O)(=O)c2c(C)[nH]c(=O)[nH]c2=O)c1	-4.5%	-35.3%	-27.4*	x	24.8%
O=c1c(O)c(-c2ccc(O)c(O)c2)oc2cc(O)cc(O)c12	-20.4%	42.5%	-54.9*	13.7µM*!	0.461µM*
Cc1cccc(N2CCN(c3ccc(C(=O)O)cc3NC(=O)c3cccc(Cl)c3)CC2C)c1 (stereo unspecified)	3.8%	-12.1%	-28.1*	x	u
CC1=C(C(=O)Nc2ccc(C)cc2C)C(c2cccs2)n2nc(SCc3ccccc3Cl)nc2N1 (stereo unspecified)	3.0%	18.5%	-25.5*	x	23.2%
Cc1cc2cc(C(=O)N(C)Cc3ccc4nsnc4c3)ccc2o1	-13.9%	15.4%	-31.6*	-39.0%[11.5 µM]	u
CCN(CC)S(=O)(=O)c1ccc(-c2csc(=Nc3cccc(C(F)(F)F)c3)n2Cc2ccc3c(c2)OCO3)cc1	7.2%	-0.8%	-4.4	x	x
COCCn1c(=O)c(C(=O)NCc2ccc(F)c(F)c2)nc2cccnc21	4.2%	-2.1%	14.6	-5.0%	x
Cc1ccc(-c2csc(=Nc3ccc(F)cc3)n2Cc2ccc3c(c2)OCO3)cc1C	25.7%	80.1%	-35.8*	x	-4.7%
CCCC(=O)c1cc(O)c(O)cc1O	-14.5%	29.5%	-95.8*	u	u
COc1ccc(C=Cc2cc(OC)c(OC)c(OC)c2)cc1O	-13.8%	-2.1%	x	2.2%	x
Cc1cc(O)c2ccccc2c1O	-8.5%[23.9 µM]	-5.8%[25.6 µM]	-27.9*	u	u
CC(NC(=O)[C@H](Cc1ccccc1)NC(=O)OCc1ccccc1)C(=O)CF (stereo partly specified)	-41.9%	x	1.2	-7.7%	x
CN1CCN(Cc2ccc(-c3ccc(C(C)(C)C#N)cc3)nc2)CC1	-4.7%	10.5%	-7.8	-17.0%	x
CCOc1ccc(NC(=O)c2cc(-c3ccc[nH]3)n[nH]2)cc1	-11.5%	12.8%	15.1	4.4%	-4.0%
O=C(CNC(=O)c1cccc(-c2ccc(C(F)(F)F)cc2)c1)NCc1cccc(Cl)c1	4.9%[12.5 µM]	u	-15.9	-2.7%	x
COc1ccc(-c2cn3c(n2)sc2cc(C(=O)NCc4cccs4)ccc23)cc1	-7.1%	133.0%	-3.3	x	x
CCOc1ccc(Cn2c(CNS(=O)(=O)c3ccc(Cl)s3)nc3cccnc32)cc1	0.6%	u	-28.1*	x	u
Cc1cc(C(C)Nc2ccccc2C(=O)O)c2nc(N3CCOCC3)cc(=O)n2c1 (stereo unspecified)	-18.1%	x	1.0	i	-11.3%
NC(=O)NC1N=C([O][Al])NC1=O (stereo unspecified)	-24.8%[23.9 µM]	-36.5%[25.6 µM]	-30.6*	i	2.2%
COC(=O)c1nnn(-c2cccc(C)c2)c1C(=O)OC	12.9%	17.1%	-5.6	x	x
O=c1cc(-c2ccccc2)nc2cc(-c3ccc(F)cc3)[nH]n12	-1.7%	28.7%	-21.4	x	x
COc1ccc(CCN2CCC(CN(C)Cc3ccc(C#CCCO)cc3)CC2)cc1	7.0%	-2.4%	-2.2	i	x
CC(C)OCCCNC(=O)CCCN1C(=O)CCn2nc(-c3cccn3C)cc21	12.2%	-1.3%	-33.9*	x	11.0%
COc1ccccc1N1CCN(S(=O)(=O)CCNC(=O)C(c2ccccc2)c2ccccc2)CC1	-6.8%	-0.7%	16.0	x	x
COc1ccc(CNC(=O)CN(c2ccc(OC)cc2)S(=O)(=O)c2c(C)[nH]c(=O)[nH]c2=O)cc1	12.6%	85.4%	-12.2	x	x
